Data taken from PubChem BioAssay (EPA / NIEHS).
Values joined by “and” are separate entries in the source; they are usually repeats but may differ in a detail not shown here. Equal values may be shown once. More than one record can exist for a structure, and the calls need not agree. Active and inactive are the calls of the source. How the source made its calls: active means hit-call score of the fitted dose curve at least 0.9, where 1 is the maximum; inactive means score below 0.9.

Tests used:
[1] = biological target: Bile acid receptor (Homo sapiens) (UniProt Q96RI1); test: ATG_IR1_CIS: Attagene CIS-FACTORIAL HepG2 Assay for human Nuclear Receptor Subfamily 1 Group H Member 4 (NR1H4), IR1 submotif (AID 2282946); settings: IR1 reporter transcription, actives raise or lower the signal
Procedure, shortened: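 Cells (human HepG2) carry transiently transfected cis-promoter reporter transcription units. Compounds are incubated 24 h, total RNA is reverse-transcribed and amplified, and labelled fragments are resolved by capillary electrophoresis. Curves use DMSO as baseline.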

[2] = ATG_GRE_CIS: Attagene CIS-FACTORIAL HepG2 Assay for human Glucocorticoid Response Elements (GRE) (AID 2282947); settings: HepG2 GRE cis-reporter, Attagene multiplex mRNA; actives raise or lower the signal
Procedure, shortened: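 Assay uses human hepatoma HepG2 cells transfected with cis-promoter reporter units, exposed 24 h. mRNA from reporters detected by RT-PCR plus capillary electrophoresis; DMSO serves as negative control and baseline.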

[3] = ATG_ISRE_CIS: Attagene CIS-FACTORIAL HepG2 Assay for human Interferon Regulatory Factor 1 (IRF1) binding to an Interferon-Stimulated Response Element (ISRE) (AID 2282948); settings: HepG2 ISRE cis-reporter (Attagene), mRNA transcription readout; actives raise or lower the signal
Procedure, shortened: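 Transfected HepG2 (multiple reporter transcription units, cis elements) dosed 24 h. RNA → oligo(dT) RT → PCR → 6-FAM primer extension → HpaI → CE. DMSO = negative control/baseline.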

[4] = ATG_M_32_CIS: Attagene CIS-FACTORIAL HepG2 Assay for M32 Transcription Factor (Internal Marker) (AID 2282949); settings: HepG2 Attagene cis-factorial M32 reporter, mRNA; actives raise or lower the signal;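 further: background control marker of the multiplexed CIS panel rather than a real target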
Procedure, shortened: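 Following 24 h chemical exposure of HepG2 cells transiently expressing cis-promoter reporter constructs, reporter transcript levels were determined by RT-PCR with fluorescent labelling and capillary electrophoresis, then fitted bidirectionally against DMSO.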

[5] = ATG_M_06_CIS: Attagene CIS-FACTORIAL HepG2 Assay for M06 Transcription Factor (Internal Marker) (AID 2282950); settings: HepG2 Attagene CIS-FACTORIAL M06 internal marker reporter; actives raise or lower the signal
Procedure, shortened: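 Internal background marker within multiplexed cis-reporter HepG2 system. Cells transiently transfected, dosed 24 h; reporter mRNA measured by RT-PCR, HpaI digestion and capillary electrophoresis. Bidirectional fit relative to DMSO.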

[6] = biological target: Hypoxia-inducible factor 1-alpha (Homo sapiens) (UniProt Q16665); test: ATG_HIF1a_CIS: Attagene CIS-FACTORIAL HepG2 Assay for human Hypoxia Inducible Factor 1 (HIF1A) (AID 2282951); settings: HepG2 Attagene cis-factorial HIF1a reporter transcription; actives raise or lower the signal
Procedure, shortened: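 RT-PCR/capillary electrophoresis fluorescence readout of reporter transcripts from endogenous-TF-driven cis elements in transfected HepG2 cells, 24 h exposure; activity fitted in both directions against DMSO controls.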

[7] = biological target: Hepatocyte nuclear factor 6 (Homo sapiens) (UniProt Q9UBC0); test: ATG_HNF6_CIS: Attagene CIS-FACTORIAL HepG2 Assay for human Hepatocyte Nuclear Factor 6 (HNF6) (AID 2282952); settings: HepG2 Attagene cis-factorial HNF6 reporter transcription; actives raise or lower the signal
Procedure, shortened: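 HepG2 cells transiently transfected with cis-element-driven multiplexed reporter units measuring endogenous transcription factor activity. After 24 h exposure, reporter mRNA quantified by RT-PCR, FAM-labelled fragments and capillary electrophoresis; bidirectional fitting versus DMSO.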

[8] = biological target: Heat shock factor protein 1 (Homo sapiens) (UniProt Q00613); test: ATG_HSE_CIS: Attagene CIS-FACTORIAL HepG2 Assay for human Heat Shock Transcription Factor 1 (HSE) (AID 2282953); settings: HepG2 HSE cis-reporter, Attagene RNA transcription; actives raise or lower the signal
Procedure, shortened: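 HepG2 cells transfected with cis-promoter reporter units sensing endogenous transcription factor activity; reporter mRNA quantified 24 h post-dose by RT-PCR and capillary electrophoresis of 6-FAM-labelled products. Bidirectional fitting against DMSO.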

[9] = ATG_MRE_CIS: Attagene CIS-FACTORIAL HepG2 Assay for human Metal Responsive Element (MRE) (AID 2282954); settings: HepG2 MRE cis-reporter transcription, Attagene multiplex; actives raise or lower the signal
Procedure, shortened: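 After a 24 h chemical exposure, transiently transfected HepG2 cells yield RNA whose reporter sequences are amplified, FAM-labelled and sized by capillary electrophoresis. Curves are fitted bidirectionally relative to DMSO.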

[10] = ATG_PBREM_CIS: Attagene CIS-FACTORIAL HepG2 Assay for human Phenobarbital-responsive Enhancer Module (PBREM) (AID 2282955); settings: HepG2 PBREM cis-reporter, Attagene multiplexed transcription; actives raise or lower the signal
Procedure, shortened: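 Reporter mRNA read by RT-PCR, 6-FAM primer extension, HpaI digestion and capillary electrophoresis. Transfected HepG2 cells, 24 h compound exposure. Gain or loss of signal fitted bidirectionally relative to DMSO baseline.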

Measured: AC50

Hypoxia-inducible factor 1-alpha (Homo sapiens), sequence (Q16665 whole entry, looked up): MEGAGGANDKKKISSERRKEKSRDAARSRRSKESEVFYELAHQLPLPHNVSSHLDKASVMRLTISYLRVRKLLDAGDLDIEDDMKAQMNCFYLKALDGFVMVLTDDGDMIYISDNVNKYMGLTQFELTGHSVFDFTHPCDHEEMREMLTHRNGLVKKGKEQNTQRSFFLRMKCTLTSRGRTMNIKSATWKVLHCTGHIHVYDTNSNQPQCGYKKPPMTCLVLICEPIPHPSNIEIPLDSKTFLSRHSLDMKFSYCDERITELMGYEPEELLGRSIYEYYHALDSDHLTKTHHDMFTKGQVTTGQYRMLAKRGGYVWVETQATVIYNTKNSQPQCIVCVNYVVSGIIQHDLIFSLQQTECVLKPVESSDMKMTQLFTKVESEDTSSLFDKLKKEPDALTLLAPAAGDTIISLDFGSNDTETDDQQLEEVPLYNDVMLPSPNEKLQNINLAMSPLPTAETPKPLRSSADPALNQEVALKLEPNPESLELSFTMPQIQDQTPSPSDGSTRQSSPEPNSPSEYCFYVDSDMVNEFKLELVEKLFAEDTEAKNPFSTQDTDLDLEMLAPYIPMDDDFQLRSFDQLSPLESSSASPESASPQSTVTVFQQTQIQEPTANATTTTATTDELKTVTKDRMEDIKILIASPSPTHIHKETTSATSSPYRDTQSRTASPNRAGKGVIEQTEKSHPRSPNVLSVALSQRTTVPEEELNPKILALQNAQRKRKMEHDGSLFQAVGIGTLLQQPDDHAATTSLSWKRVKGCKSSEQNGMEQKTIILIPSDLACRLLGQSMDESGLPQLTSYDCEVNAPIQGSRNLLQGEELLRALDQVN
Bile acid receptor (Homo sapiens), sequence (Q96RI1 whole entry, looked up, the tested form may be a part): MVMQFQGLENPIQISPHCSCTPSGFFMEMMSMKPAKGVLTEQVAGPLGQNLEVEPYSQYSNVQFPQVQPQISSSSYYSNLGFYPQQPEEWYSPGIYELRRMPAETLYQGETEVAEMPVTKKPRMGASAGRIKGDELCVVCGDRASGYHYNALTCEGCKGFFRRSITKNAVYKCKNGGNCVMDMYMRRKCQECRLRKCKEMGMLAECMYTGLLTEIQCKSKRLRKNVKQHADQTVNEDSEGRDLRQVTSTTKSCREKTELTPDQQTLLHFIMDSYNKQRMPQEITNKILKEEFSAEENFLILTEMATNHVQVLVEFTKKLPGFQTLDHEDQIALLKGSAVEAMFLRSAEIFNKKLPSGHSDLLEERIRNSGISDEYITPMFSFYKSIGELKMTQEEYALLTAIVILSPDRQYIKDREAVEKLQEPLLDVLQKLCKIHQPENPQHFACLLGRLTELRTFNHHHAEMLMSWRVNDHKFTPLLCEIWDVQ
Heat shock factor protein 1 (Homo sapiens), sequence (Q00613 whole entry, looked up): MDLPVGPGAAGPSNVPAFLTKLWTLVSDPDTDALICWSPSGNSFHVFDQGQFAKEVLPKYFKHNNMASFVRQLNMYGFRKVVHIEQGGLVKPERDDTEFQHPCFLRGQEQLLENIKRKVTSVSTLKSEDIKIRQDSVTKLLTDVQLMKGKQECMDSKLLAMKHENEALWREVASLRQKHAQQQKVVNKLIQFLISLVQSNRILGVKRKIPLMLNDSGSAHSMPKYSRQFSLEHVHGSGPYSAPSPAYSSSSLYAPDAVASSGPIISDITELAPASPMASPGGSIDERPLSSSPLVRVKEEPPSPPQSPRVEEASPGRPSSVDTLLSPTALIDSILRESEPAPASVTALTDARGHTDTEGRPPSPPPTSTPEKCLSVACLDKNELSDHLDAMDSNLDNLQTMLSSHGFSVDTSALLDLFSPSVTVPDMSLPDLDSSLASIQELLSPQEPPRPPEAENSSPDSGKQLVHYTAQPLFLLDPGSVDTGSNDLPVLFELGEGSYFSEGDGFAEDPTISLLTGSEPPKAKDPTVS
Hepatocyte nuclear factor 6 (Homo sapiens), sequence (Q9UBC0 whole entry, looked up, the tested form may be a part): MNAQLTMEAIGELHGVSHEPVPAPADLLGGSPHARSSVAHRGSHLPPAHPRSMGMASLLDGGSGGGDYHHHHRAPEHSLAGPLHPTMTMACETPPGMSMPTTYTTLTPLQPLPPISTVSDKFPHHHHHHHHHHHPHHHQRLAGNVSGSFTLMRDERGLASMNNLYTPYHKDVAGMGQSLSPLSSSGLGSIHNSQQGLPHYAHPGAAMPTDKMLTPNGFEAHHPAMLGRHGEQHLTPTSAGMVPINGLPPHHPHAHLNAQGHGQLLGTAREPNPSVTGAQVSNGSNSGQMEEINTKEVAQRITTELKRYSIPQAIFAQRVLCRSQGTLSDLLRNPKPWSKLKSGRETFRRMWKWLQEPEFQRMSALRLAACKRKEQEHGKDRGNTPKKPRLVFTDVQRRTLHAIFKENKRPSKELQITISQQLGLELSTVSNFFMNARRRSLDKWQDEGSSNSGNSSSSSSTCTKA

Cc1ccc(C(C)C)cc1
inactive: all assays above

O=C(O)Cn1c(=O)n(Cc2ccc(Br)cc2F)c(=O)c2ccc(Cl)cc21
not listed: [6]
inactive: all other assays above

CC/C(=C(/CC)c1ccc(O)cc1)c1ccc(O)cc1
active: [1] 15.4 µM and 2.2 µM | [3] 11.1 µM | [8] 20 µM and 18.7 µM and 20.2 µM | [9] 15.2 µM [middle of 4 runs]
inactive: [1] | [2] | [3] | [4] | [5] | [6] | [8] | [9]

CCN(Cc1cccc(S(=O)(=O)O)c1)c1ccc(C(=C2C=CC(=[N+](CC)Cc3cccc(S(=O)(=O)O)c3)C=C2)c2ccccc2S(=O)(=O)[O-])cc1
not listed: [2] | [6] | [7]
inactive: all other assays above

CN(C)c1ccc(C(=C2C=CC(=[N+](C)C)C=C2)c2ccc(N(C)C)cc2)cc1
active: [1] 2.87 µM | [3] 2.28 µM | [4] 2.03 µM | [8] 6.63 µM | [9] 4.28 µM | [10] 5.8 µM
inactive: [2] | [5]

C[C@]12CC[C@@H]3c4ccc(O)cc4CC[C@H]3[C@@H]1CCC2=O
inactive: [1] | [3] | [4] | [5] | [8] | [9]

Cc1c2ccccc2c(C)c2c1ccc1ccccc12
active: [1] 6.62 µM | [4] 55.3 µM
not listed: [6] | [7]
inactive: all other assays above

CC[C@@H]1C[C@H](N(Cc2cc(C(F)(F)F)cc(C(F)(F)F)c2)C(C)=O)c2cc(C(F)(F)F)ccc2N1C(=O)OC(C)C
active: [10] 0.181 µM
not listed: [1] | [7]
inactive: all other assays above

O=c1ccc2ccccc2o1
not listed: [2] | [6]
inactive: all other assays above

CC(O)CC(C)(C)O (centres undefined)
not listed: [1] | [7] | [10]
inactive: all other assays above

c1ccc(C[n+]2cccc3ccccc32)cc1
not listed: [6] | [7]
inactive: all other assays above

c1ccc2ccccc2c1
active: [7] 100 µM
inactive: [1] | [3] | [4] | [5] | [6] | [7] | [8] | [9]

Oc1ccccc1
not listed: [2] | [7] | [8]
inactive: all other assays above

Clc1cc(Cl)c2c(c1)N=C1CCCCCN1C2
not listed: [6] | [7]
inactive: all other assays above

CCCCCCCCCC(=O)O
not listed: [1] | [7] | [10]
inactive: all other assays above

CCN(CC)C(=O)c1cc(S(=O)(=O)Cc2ccccc2)c(N2CCC(c3ccccc3)CC2)cc1N(CC)CCN(C)C
active: [9] 3.7 µM
not listed: [6] | [7]
inactive: all other assays above

CCCCCCCCOC(=O)c1cc(O)c(O)c(O)c1
not listed: [6] | [7]
inactive: all other assays above

O=C1O[C@H]([C@@H](O)CO)C(O)=C1O
not listed: [1] | [6]
inactive: all other assays above

CC(C)(O)c1ccc(CNC(=O)c2cccnc2Oc2ccc3nonc3c2)cc1
active: [10] 33.4 µM
not listed: [1]
inactive: all other assays above

CC(=O)N1CCN(c2ccc(OC[C@H]3CO[C@](Cn4ccnc4)(c4ccc(Cl)cc4Cl)O3)cc2)CC1
active: [1] 48.5 µM | [3] 15.1 µM | [8] 55.6 µM | [9] 33.9 µM
inactive: [2] | [4] | [5] | [10]

c1ccc2n[nH]nc2c1
not listed: [1] | [7]
inactive: all other assays above

CCCCCCCCN(C)CCCCCCCC
not listed: [1]
inactive: all other assays above

O=C1c2ccccc2C(=O)N1CCc1noc(-c2ccc(CN3CCCCCC3)s2)n1
active: [9] 84.5 µM | [10] 24.1 µM
not listed: [2] | [6]
inactive: all other assays above

Cc1ncc(CO)c(CO)c1O
inactive: [1] | [3] | [4] | [5] | [8] | [9]

OCCO
not listed: [2] | [6] | [7]
inactive: all other assays above

C[C@]12CC[C@@H]3c4ccc(O)cc4CC[C@H]3[C@@H]1CC[C@H]2O
inactive: [2] | [3] | [4] | [5] | [8] | [9] | [10]
active: [9] 24.8 µM

Cc1cccc2ccccc12
not listed: [2] | [6]
inactive: all other assays above

CN1C(=O)CC[C@H]1c1cccnc1
not listed: [1] | [2] | [6]
inactive: all other assays above

CCO[Si](CCCNC(N)=O)(OCC)OCC
not listed: [6] | [7]
inactive: all other assays above

CCCCCCCCCCCCO
not listed: [2]
inactive: all other assays above

CCCCCCCC[Si](OCC)(OCC)OCC
active: [2] 127 µM | [3] 41.8 µM
inactive: [2] | [3] | [4] | [5] | [7] | [8] | [9]

CCCCCCCCCCCO
inactive: [1] | [3] | [4] | [5] | [9] | [10]

CCCCCCCCOc1ccc(C(=O)c2ccccc2)c(O)c1
not listed: [2]
inactive: all other assays above

CO[C@H]1/C=C/O[C@@]2(C)Oc3c(C)c(O)c4c(O)c(c(/C=N/N5CCN(C)CC5)c(O)c4c3C2=O)NC(=O)/C(C)=C\C=C\[C@H](C)[C@H](O)[C@@H](C)[C@@H](O)[C@@H](C)[C@H](OC(C)=O)[C@@H]1C
inactive: [3] | [4] | [5] | [8] | [9] | [10]

O=c1[nH]sc2ccccc12
active: [3] 33.4 µM | [8] 52.8 µM
not listed: [6] | [7]
inactive: all other assays above

Oc1ccc2ccccc2c1
active: [3] 100 µM
inactive: [2] | [3] | [4] | [5] | [6] | [7] | [8] | [9]

CCCCCc1ccc(N)cc1
inactive: [3] | [4] | [5] | [6] | [7] | [8] | [9] | [10]
active: [6] 2.57 µM | [9] 46 µM

O=C=NCCCCCCN=C=O
not listed: [2] | [6] | [7]
inactive: all other assays above

CC1(C)NC(=O)N(c2ccc([N+](=O)[O-])c(C(F)(F)F)c2)C1=O
not listed: [2] | [6]
inactive: all other assays above

CCCOC(=O)c1cc(O)c(O)c(O)c1
not listed: [6] | [7]
inactive: all other assays above

Cc1oc2c(NC(=O)c3c(Cl)cccc3Cl)cccc2c1C(C)(C)O
active: [1] 158 µM | [3] 26.8 µM | [8] 177 µM | [9] 129 µM | [10] 6.18 µM
inactive: [2] | [4] | [5]
